In PubChem BioAssay (NCI):
The panel holds about 83,000 compounds, 20% with a hit somewhere; the sample as a whole holds those more often.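 96-well plates, one dose, 48 hours. Percent growth reported; active if below 10.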 A number with no mark means an inactive call. Activity calls are given as the source filed them.

Assays:
Assay in all cases: NCI-60 one-dose screen, 48 h (100 = growth as untreated, 0 = no growth, -100 = all killed)
Conditions in all cases: 10 µM unless noted
NCI-H23 lung = tested on: NCI-H23 lung
NCI-H226 lung = tested on: NCI-H226 lung
NCI-H322M lung = tested on: NCI-H322M lung
HOP-62 NSCLC = tested on: HOP-62 NSCLC
NCI-H460 lung = tested on: NCI-H460 lung
HOP-92 NSCLC = tested on: HOP-92 NSCLC
NCI-H522 lung = tested on: NCI-H522 lung
A549/ATCC NSCLC = tested on: A549/ATCC NSCLC
786-0 renal = tested on: 786-0 renal
COLO 205 colon = tested on: COLO 205 colon

SMILES | growth (NCI-H23 lung) | growth (NCI-H226 lung) | growth (NCI-H322M lung) | growth (HOP-62 NSCLC) | growth (NCI-H460 lung) | growth (HOP-92 NSCLC) | growth (NCI-H522 lung) | growth (A549/ATCC NSCLC) | growth (786-0 renal) | growth (COLO 205 colon)
COc1ccc2c(c1)c(-c1nc(-c3cn(C)c4ncccc34)cs1)cn2CCCCN1CCCCC1 | 15.3% | 56.6% | -31.4% (active) | -78.5% (active) | -61.2% (active) | 50.3% | -61.7% (active) | -56.4% (active) | -90.8% (active) | -71.7% (active)
CC[C@H](C)[C@H](NC(=O)C12C3C4C1C1C2C3C41NC(C)=O)C(=O)N(C)[C@H](C[C@@H](OC(C)=O)c1nc(C(=O)N[C@@H](Cc2ccccc2)C[C@H](C)C(=O)OC)cs1)C(C)C (stereo not given in full) | 25.1% | 31.7% | 51.5% | 22.4% | 3.63% (active) | 30.2% | 6.65% (active) | 27.7% | 12% | -26.1% (active)
CC[S][Hg][Cl] | 102% | 113% | 101% | 119% | 110% | 113% | -46.7% (active) | 98.8% | 109% | 124%
C[C@]12CC[C@H]3[C@@H](CC4SC(N)=NC45C/C(=N/NC(N)=O)CC[C@]35C)[C@@H]1CCC2=O (stereo not given in full) | -44.3% (active) | 108% | 52.4% | 75.5% | -38.7% (active) | 46.6% | -18.6% (active) | 0.923% (active) | -9.65% (active) | 35%
O=[N+]([O-])c1cc([N+](=O)[O-])c(Nn2c3ccccc3c3ccccc32)c([N+](=O)[O-])c1 | -3.12% (active) | -1.91% (active) | 2.33% (active) | -11.8% (active) | 3.43% (active) | -28.1% (active) | -25.4% (active) | 4.97% (active) | 0.775% (active) | -65.2% (active)
Cc1cc(N(CCCl)CCCl)ccc1C=Nc1ccccc1-c1ccccc1 | 60.8% | -38.8% (active) | 101% | 54.6% | 16.4% | 84.4% | 99.5% | 59.6% | 52.1% | 86.1%
CCCC(=O)O[C@@H]1C[C@H]2C[C@@H](O[C@@H]3O[C@@H](C)[C@@H](O)[C@@H](O)[C@H]3OC)C[C@@H](C[C@@H](C)/C=C/C=C\C[C@@H]3O[C@@H](C[C@@H]3C)[C@@H](O)C[C@H]3C[C@@]1(O)C(=O)O3)O2 | 25.9% | 33.3% | 88.4% | 64.8% | 47.3% | 91.6% | 21% | 46.4% | 76.6% | 39.4%
CC(=O)[O][Hg][O]C(C)=O | 98.4% | 118% | 89.6% | 100% | 101% | 142% | -73.9% (active) | 103% | 103% | 88.5%
COC(=O)[C@@H](C)C[C@H](Cc1ccccc1)NC(=O)c1nc([C@@H](C[C@H](C(C)C)N(C)C(=O)[C@@H](NC(=O)[C@H]2CCCN2C)C(C)C)OC(C)=O)sc1C | 31.8% | 43.4% | 35.2% | 21.1% | 7.21% (active) | 8.77% (active) | -23.7% (active) | 16.1% | 14.3% | -74.2% (active)
O=[N+]([O-])c1cc([N+](=O)[O-])c(Cl)cc1Cl | -56.4% (active) | -59% (active) | 40.6% | -73.9% (active) | -45.8% (active) | -80.1% (active) | -69.6% (active) | 39.9% | -67.8% (active) | -75.7% (active)
C/C(=C\c1ccn(-c2ccc(N)c(F)c2)n1)[C@@H]1C[C@@H]2O[C@]2(C)CCC[C@H](C)[C@H](O)[C@@H](C)C(=O)C(C)(C)[C@@H](O)CC(=O)O1 | 30.4% | 50.9% | 25.7% | 38.1% | 15.9% | 53.2% | 18.7% | 26.5% | 25.3% | -8.2% (active)
Cc1c(NS(=O)(=O)c2ccccc2)ccc([N+](=O)[O-])c1Cl | 58.6% | 62.7% | 102% | 95.1% | 67% | -9.14% (active) | 55.7% | 58.6% | 41.1% | 109%
C[C@]12CCc3sc(-c4cccc(F)c4)nc3C1=CC[C@@H]1[C@@H]2CC[C@]2(C)C(=O)CC[C@@H]12 | 62.7% | 65.8% | 69.3% | 50.5% | 53.9% | 74.3% | -36.5% (active) | 55% | -10.1% (active) | 44.5%
